# Measurements taken from article PMC7862700, “An all-to-all approach to the identification of sequence-specific readers for epigenetic DNA modifications on cytosine”.
# Columns and labels:
# Experiment in all cases: DAPPL (digital affinity profiling via proximity ligation, sequencing); 10 mM Tris-HCl pH 7.5, 50 mM NaCl, 1 mM DTT, 4% glycerol, room temperature, 30 min; GST-TFs on glutathione beads, 16-mer random dsDNA library, 0.1% formaldehyde crosslink after washing; high values mean tight binding
# FEV = target: T1, FEV (Homo sapiens, UniProt Q99581 1-238); settings: protein: recombinant; tags: N-terminal GST; dsDNA, one strand shown
# T1 sequence: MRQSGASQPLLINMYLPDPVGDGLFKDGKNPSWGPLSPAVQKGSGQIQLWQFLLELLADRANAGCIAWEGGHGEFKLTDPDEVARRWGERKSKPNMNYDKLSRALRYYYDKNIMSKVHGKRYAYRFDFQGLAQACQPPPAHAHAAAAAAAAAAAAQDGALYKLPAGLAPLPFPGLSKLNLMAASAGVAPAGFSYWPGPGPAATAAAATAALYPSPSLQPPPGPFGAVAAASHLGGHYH
# Summary of the method: (§1)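 Each value of binding signal is a hexamer's read frequency for a factor divided by the same hexamer's frequency in the tag-only sample. Barcoded, bead-captured GST fusions of human transcription factors made in yeast were pooled with that sample and incubated with 200 nmole of a random double-stranded 16-mer DNA library in Tris/NaCl/DTT/glycerol buffer at room temperature for 30 min. Washing, 0.1% formaldehyde crosslinking, proximity ligation, PCR and Illumina NextSeq500 sequencing followed.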
# ETV5 = ETV5 (Homo sapiens, UniProt P41161 1-510); settings: protein: recombinant; tags: N-terminal GST; dsDNA, one strand shown
# Summary of the method: as §1
# HSF1 = HSF1 (Homo sapiens, UniProt Q00613 1-529); settings: protein: recombinant; tags: N-terminal GST; chain copies: 3; dsDNA, one strand shown
# Summary of the method: as §1
# SPIC = target: T2, SPIC (Homo sapiens, UniProt Q8N5J4 1-248); settings: protein: recombinant; tags: N-terminal GST; dsDNA, one strand shown
# T2 sequence: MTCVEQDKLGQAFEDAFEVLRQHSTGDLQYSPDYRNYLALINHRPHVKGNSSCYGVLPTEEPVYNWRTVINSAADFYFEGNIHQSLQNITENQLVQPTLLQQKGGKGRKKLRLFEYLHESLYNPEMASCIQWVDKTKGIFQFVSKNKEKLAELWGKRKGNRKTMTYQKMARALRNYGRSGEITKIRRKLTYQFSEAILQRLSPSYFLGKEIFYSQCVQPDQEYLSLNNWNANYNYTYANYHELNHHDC
# Summary of the method: as §1
# ELF4 = ELF4 (Homo sapiens, UniProt Q99607 1-663); settings: protein: recombinant; tags: N-terminal GST; dsDNA, one strand shown
# Summary of the method: as §1
# ELK4 = target: T3, ELK4 (Homo sapiens, UniProt P28324-2 1-405); settings: protein: recombinant; tags: N-terminal GST; dsDNA, one strand shown
# T3 sequence: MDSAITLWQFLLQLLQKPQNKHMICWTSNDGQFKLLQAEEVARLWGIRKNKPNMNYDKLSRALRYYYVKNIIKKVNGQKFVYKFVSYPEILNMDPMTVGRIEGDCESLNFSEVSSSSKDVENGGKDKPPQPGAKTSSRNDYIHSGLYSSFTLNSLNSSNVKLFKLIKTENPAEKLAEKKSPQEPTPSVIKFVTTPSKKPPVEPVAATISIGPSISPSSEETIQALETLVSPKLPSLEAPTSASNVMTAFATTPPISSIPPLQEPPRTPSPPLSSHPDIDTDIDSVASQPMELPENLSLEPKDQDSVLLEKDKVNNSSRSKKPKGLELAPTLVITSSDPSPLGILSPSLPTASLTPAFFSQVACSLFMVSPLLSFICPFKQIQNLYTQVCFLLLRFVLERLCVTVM
# Summary of the method: as §1
# ETV2 = target: T4, ETV2 (Homo sapiens, UniProt O00321 1-342); settings: protein: recombinant; tags: N-terminal GST; dsDNA, one strand shown
# T4 sequence: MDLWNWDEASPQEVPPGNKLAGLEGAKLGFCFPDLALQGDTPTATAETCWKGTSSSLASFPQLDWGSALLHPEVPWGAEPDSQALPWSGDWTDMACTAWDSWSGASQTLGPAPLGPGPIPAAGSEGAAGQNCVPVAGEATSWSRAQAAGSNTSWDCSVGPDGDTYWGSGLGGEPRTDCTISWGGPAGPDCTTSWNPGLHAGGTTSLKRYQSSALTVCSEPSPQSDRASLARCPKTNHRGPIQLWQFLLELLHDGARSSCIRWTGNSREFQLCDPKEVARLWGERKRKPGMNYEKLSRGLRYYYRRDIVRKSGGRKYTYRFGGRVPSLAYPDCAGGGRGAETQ
# Summary of the method: as §1
# ELF3 = target: T5, ELF3 (Homo sapiens, UniProt P78545 1-371); settings: protein: recombinant; tags: N-terminal GST; dsDNA, one strand shown
# T5 sequence: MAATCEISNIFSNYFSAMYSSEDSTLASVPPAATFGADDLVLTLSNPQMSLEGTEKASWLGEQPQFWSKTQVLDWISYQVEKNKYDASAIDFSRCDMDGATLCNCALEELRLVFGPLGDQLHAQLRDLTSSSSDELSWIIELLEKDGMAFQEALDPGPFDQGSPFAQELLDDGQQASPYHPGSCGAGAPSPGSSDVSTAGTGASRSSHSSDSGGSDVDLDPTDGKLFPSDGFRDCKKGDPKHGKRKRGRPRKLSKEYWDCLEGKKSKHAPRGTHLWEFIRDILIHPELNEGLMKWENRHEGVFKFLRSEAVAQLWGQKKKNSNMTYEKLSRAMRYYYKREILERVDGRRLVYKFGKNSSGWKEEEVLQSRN
# Summary of the method: as §1
# CRX = CRX (Homo sapiens, UniProt O43186 1-299); settings: protein: recombinant; tags: N-terminal GST; dsDNA, one strand shown
# Summary of the method: as §1
# ETV1 = ETV1 (Homo sapiens, UniProt P50549 1-477); settings: protein: recombinant; tags: N-terminal GST; dsDNA, one strand shown
# Summary of the method: as §1
# ERF = target: T6, ERF (Homo sapiens, UniProt P50548 1-548); settings: protein: recombinant; tags: N-terminal GST; dsDNA, one strand shown
# T6 sequence: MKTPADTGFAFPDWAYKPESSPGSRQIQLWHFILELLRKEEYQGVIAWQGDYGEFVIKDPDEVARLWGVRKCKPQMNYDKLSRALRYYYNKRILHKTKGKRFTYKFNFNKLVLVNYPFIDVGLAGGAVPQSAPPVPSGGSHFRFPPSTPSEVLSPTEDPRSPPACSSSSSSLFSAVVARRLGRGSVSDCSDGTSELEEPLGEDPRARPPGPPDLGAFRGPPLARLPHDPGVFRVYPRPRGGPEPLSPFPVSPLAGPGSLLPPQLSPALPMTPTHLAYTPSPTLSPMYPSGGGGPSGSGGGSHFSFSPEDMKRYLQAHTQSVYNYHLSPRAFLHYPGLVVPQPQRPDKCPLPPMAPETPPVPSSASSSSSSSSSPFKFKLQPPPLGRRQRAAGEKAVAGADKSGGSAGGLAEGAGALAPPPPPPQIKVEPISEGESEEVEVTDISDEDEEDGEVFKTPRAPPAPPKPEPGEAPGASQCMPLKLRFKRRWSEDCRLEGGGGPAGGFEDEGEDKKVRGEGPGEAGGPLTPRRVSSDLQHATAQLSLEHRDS
# Summary of the method: as §1
# ETV3L = target: T7, ETV3L (Homo sapiens, UniProt Q6ZN32 1-361); settings: protein: recombinant; tags: N-terminal GST; dsDNA, one strand shown
# T7 sequence: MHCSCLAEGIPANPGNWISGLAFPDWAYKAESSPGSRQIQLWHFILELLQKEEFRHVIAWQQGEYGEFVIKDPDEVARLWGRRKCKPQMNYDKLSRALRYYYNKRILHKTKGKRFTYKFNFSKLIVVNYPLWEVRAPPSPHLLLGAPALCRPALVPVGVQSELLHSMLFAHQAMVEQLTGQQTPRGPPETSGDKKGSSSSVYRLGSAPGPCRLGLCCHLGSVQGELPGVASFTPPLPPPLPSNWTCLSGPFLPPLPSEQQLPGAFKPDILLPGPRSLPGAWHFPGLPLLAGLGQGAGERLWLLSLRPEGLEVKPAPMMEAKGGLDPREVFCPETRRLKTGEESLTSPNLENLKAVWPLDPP
# Summary of the method: as §1
# ETS2 = target: T8, ETS2 (Homo sapiens, UniProt P15036 1-469); settings: protein: recombinant; tags: N-terminal GST; dsDNA, one strand shown
# T8 sequence: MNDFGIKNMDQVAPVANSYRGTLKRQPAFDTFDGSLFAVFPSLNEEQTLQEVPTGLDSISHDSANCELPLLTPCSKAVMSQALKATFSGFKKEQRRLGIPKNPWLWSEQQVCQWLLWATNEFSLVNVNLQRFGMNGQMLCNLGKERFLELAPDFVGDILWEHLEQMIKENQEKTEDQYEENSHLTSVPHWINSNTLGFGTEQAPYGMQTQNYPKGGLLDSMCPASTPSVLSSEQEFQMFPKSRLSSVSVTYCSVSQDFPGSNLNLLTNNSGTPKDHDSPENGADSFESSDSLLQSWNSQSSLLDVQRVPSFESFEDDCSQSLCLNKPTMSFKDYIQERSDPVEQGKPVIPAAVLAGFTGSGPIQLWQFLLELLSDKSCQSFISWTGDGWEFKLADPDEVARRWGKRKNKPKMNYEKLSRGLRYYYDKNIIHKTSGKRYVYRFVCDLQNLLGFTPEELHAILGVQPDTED
# Summary of the method: as §1
# SPDEF = target: T9, SPDEF (Homo sapiens, UniProt O95238 1-335); settings: protein: recombinant; tags: N-terminal GST; dsDNA, one strand shown
# T9 sequence: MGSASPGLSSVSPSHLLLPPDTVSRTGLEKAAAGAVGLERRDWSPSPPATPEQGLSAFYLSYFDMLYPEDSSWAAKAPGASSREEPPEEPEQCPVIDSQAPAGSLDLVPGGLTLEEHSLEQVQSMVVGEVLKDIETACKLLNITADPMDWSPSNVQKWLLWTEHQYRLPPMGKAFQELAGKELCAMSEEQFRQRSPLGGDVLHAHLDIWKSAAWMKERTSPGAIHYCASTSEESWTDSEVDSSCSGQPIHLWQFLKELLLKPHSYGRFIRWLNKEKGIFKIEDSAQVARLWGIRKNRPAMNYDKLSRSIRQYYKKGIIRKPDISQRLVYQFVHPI
# Summary of the method: as §1
# ETV7 = target: T10, ETV7 (Homo sapiens, UniProt Q9Y603 1-341); settings: protein: recombinant; tags: N-terminal GST; dsDNA, one strand shown
# T10 sequence: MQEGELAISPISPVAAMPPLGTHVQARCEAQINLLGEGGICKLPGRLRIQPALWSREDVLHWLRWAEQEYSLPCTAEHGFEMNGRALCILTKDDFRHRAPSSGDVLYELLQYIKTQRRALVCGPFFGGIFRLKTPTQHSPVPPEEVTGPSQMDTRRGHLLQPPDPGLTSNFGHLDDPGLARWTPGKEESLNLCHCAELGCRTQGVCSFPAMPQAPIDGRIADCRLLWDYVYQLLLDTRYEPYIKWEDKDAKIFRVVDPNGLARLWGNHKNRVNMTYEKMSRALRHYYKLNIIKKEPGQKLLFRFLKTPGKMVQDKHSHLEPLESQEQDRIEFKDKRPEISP
# Summary of the method: as §1
# ELF5 = target: T11, ELF5 (Homo sapiens, UniProt Q9UKW6-2 1-255); settings: protein: recombinant; tags: N-terminal GST; dsDNA, one strand shown
# T11 sequence: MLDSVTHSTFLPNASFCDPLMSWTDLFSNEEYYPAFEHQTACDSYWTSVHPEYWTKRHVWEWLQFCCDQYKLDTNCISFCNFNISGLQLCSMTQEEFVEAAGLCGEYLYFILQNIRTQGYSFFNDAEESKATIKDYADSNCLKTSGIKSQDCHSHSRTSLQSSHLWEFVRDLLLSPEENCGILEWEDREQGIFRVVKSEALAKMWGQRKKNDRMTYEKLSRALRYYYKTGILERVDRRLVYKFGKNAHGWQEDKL
# Summary of the method: as §1
# ETV3 = target: T12, ETV3 (Homo sapiens, UniProt P41162-2 1-143); settings: protein: recombinant; tags: N-terminal GST; dsDNA, one strand shown
# T12 sequence: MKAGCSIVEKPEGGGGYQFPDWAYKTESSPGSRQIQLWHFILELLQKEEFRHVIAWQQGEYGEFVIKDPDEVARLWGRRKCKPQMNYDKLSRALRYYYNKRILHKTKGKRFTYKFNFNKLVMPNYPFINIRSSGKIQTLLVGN
# Summary of the method: as §1
# ETV6 = ETV6 (Homo sapiens, UniProt P41212 1-452); settings: protein: recombinant; tags: N-terminal GST; dsDNA, one strand shown
# Summary of the method: as §1
# ETV6, sequence (P41212 whole entry): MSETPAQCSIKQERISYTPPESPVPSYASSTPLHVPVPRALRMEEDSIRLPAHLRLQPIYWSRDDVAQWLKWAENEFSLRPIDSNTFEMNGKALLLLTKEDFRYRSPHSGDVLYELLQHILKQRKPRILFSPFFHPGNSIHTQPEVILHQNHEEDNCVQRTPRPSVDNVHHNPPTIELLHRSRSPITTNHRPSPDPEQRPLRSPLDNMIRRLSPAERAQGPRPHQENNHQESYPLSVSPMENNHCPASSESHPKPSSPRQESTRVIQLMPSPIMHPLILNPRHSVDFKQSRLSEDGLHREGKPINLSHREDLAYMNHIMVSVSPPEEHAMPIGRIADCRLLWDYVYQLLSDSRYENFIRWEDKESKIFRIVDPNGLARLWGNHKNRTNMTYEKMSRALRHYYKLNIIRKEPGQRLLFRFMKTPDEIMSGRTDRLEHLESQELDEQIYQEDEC
# ELF4, sequence (Q99607 whole entry): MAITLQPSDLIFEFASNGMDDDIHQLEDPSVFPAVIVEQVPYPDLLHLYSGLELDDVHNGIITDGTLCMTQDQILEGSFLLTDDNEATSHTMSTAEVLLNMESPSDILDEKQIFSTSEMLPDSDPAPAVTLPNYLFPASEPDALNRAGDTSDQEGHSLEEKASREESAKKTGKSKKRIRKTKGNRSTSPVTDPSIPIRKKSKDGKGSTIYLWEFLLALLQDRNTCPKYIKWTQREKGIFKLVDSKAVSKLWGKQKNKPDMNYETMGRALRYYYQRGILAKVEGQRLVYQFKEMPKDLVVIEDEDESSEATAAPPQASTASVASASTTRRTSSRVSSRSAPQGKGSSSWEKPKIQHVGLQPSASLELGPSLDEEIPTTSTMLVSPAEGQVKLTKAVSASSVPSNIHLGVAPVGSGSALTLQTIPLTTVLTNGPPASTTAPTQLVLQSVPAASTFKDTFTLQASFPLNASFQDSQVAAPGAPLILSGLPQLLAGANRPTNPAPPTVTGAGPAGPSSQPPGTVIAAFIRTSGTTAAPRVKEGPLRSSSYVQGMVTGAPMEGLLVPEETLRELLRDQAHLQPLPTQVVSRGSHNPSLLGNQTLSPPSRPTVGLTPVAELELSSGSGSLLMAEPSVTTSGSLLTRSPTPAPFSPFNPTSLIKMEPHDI
# ETV1, sequence (P50549 whole entry): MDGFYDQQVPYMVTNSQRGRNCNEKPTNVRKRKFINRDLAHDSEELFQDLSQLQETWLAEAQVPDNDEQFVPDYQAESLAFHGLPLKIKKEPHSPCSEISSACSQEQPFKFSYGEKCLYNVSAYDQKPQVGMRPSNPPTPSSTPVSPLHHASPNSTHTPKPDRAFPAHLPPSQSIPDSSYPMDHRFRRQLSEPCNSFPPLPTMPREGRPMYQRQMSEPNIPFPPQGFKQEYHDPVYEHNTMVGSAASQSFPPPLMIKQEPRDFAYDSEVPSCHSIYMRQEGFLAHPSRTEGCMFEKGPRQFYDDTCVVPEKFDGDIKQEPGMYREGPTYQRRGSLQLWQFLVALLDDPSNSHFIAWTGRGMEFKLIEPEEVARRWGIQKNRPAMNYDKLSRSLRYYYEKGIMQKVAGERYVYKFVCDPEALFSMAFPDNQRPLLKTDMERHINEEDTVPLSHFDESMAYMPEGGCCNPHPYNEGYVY
# ETV5, sequence (P41161 whole entry): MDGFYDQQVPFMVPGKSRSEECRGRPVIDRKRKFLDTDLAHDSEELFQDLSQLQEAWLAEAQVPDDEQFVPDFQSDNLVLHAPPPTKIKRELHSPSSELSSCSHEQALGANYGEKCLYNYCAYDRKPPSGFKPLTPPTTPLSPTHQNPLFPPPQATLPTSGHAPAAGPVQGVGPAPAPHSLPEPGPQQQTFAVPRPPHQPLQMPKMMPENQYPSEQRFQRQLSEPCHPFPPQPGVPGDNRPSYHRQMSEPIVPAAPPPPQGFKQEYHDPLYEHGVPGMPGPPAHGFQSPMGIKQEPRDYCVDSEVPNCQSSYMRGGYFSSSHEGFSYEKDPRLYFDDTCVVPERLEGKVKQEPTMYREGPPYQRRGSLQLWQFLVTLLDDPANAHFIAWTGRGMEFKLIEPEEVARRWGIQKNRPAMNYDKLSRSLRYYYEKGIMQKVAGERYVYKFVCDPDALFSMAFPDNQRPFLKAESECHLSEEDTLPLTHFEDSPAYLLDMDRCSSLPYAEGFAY
# CRX, sequence (O43186 whole entry): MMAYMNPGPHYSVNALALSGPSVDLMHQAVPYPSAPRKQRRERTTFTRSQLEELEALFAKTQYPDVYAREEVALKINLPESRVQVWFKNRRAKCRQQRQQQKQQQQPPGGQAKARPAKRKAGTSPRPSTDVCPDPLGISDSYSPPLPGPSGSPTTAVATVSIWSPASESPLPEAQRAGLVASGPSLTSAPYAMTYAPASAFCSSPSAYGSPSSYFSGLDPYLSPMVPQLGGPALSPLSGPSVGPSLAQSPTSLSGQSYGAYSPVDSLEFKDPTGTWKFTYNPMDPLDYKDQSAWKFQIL
# HSF1, sequence (Q00613 whole entry): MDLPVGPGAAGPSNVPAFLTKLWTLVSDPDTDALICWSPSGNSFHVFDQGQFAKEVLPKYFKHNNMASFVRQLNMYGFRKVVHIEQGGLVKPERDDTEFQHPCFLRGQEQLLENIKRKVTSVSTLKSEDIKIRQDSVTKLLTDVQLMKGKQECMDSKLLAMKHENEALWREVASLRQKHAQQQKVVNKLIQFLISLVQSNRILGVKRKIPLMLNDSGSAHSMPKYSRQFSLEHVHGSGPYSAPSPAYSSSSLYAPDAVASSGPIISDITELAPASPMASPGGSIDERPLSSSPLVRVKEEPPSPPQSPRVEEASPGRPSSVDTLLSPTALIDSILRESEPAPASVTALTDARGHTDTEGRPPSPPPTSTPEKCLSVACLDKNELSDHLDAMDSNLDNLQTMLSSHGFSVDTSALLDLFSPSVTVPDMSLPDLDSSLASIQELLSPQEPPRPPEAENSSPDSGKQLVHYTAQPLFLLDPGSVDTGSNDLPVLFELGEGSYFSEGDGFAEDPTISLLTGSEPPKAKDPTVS
sequence,measurement,setting,value
CTCCCC,binding signal,FEV,"1.4 fold enrichment (6-mer frequency, TF over GST control)"
same,binding signal,ETV5,"1.39 fold enrichment (6-mer frequency, TF over GST control)"
same,binding signal,HSF1,"1.14 fold enrichment (6-mer frequency, TF over GST control)"
same,binding signal,SPIC,"1.28 fold enrichment (6-mer frequency, TF over GST control)"
same,binding signal,ELF4,"1.42 fold enrichment (6-mer frequency, TF over GST control)"
same,binding signal,ELK4,"1.38 fold enrichment (6-mer frequency, TF over GST control)"
same,binding signal,ETV2,"1.63 fold enrichment (6-mer frequency, TF over GST control)"
same,binding signal,ELF3,"1.25 fold enrichment (6-mer frequency, TF over GST control)"
same,binding signal,CRX,"1.19 fold enrichment (6-mer frequency, TF over GST control)"
same,binding signal,ETV1,"1.46 fold enrichment (6-mer frequency, TF over GST control)"
same,binding signal,ERF,"1.51 fold enrichment (6-mer frequency, TF over GST control)"
same,binding signal,ETV3L,"1.29 fold enrichment (6-mer frequency, TF over GST control)"
same,binding signal,ETS2,"1.33 fold enrichment (6-mer frequency, TF over GST control)"
same,binding signal,SPDEF,"1.28 fold enrichment (6-mer frequency, TF over GST control)"
same,binding signal,ETV7,"1.37 fold enrichment (6-mer frequency, TF over GST control)"
same,binding signal,ELF5,"1.33 fold enrichment (6-mer frequency, TF over GST control)"
same,binding signal,ETV3,"1.38 fold enrichment (6-mer frequency, TF over GST control)"
same,binding signal,ETV6,"1.36 fold enrichment (6-mer frequency, TF over GST control)"
